The structures appear in SMILES notation.

From ChEMBL document CHEMBL1961873, “Compounds: GSK PKIS; Assays: Nanosyn kinase panel” (2012) come the findings set out here.

For assay [1], the target named is Serine/threonine-protein kinase 26 (Homo sapiens) (UniProt Q9P289). The conditions noted are these: at 1 µM.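 Further: mean inhibition of MST4 kinase activity, reported from the GSK PKIS inhibitor-set screening panel.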
Assay [2] concerns the target Serine/threonine-protein kinase PAK 1 (Homo sapiens) (UniProt Q13153). To be noted: at 0.1 µM.
The target is the same in assay [3]. The conditions noted are these: at 1 µM.
The target in assay [4] is Serine/threonine-protein kinase PAK 2 (Homo sapiens) (UniProt Q13177). To be noted: at 0.1 µM.
Assay [5] has the same target. To be noted: at 1 µM.
The target in assay [6] is Serine/threonine-protein kinase PAK 3 (Homo sapiens) (UniProt O75914). The conditions noted are these: at 0.1 µM.
Assay [7] shares this target. The conditions noted are these: at 1 µM.
In assay [8] the target is Serine/threonine-protein kinase PAK 5 (Homo sapiens) (UniProt Q9P286). The conditions noted are these: at 0.1 µM.
The target is the same in assay [9]. The conditions noted are these: at 1 µM.
Assay [10] concerns the target Serine/threonine-protein kinase PAK 6 (Homo sapiens) (UniProt Q9NQU5). To be noted: at 0.1 µM.
For assay [11] the target is unchanged. To be noted: at 1 µM.
The test system of assay [12] is Tyrosine-protein kinase ABL1 (Homo sapiens), P00519 [E255K]. To be noted: at 0.1 µM.
The test system is the same in assay [13]. The conditions noted are these: at 1 µM.
Assay [14] relates to Tyrosine-protein kinase ABL1 (Homo sapiens), P00519 [H396P]. The conditions noted are these: at 0.1 µM.
Assay [15] has the same test system. To be noted: at 1 µM.
The subject of assay [16] is Tyrosine-protein kinase ABL1 (Homo sapiens), P00519 [M351T]. The conditions noted are these: at 0.1 µM.
Assay [17] has the same test system. To be noted: at 1 µM.
The subject of assay [18] is Tyrosine-protein kinase ABL1 (Homo sapiens), P00519 [Q252H]. To be noted: at 0.1 µM.
Assay [19] shares this test system. The conditions noted are these: at 1 µM.
The test system of assay [20] is Tyrosine-protein kinase ABL1 (Homo sapiens), P00519 [T315I]. The conditions noted are these: at 0.1 µM.

Sequence of Serine/threonine-protein kinase PAK 5 (Homo sapiens) (Q9P286 whole entry, looked up): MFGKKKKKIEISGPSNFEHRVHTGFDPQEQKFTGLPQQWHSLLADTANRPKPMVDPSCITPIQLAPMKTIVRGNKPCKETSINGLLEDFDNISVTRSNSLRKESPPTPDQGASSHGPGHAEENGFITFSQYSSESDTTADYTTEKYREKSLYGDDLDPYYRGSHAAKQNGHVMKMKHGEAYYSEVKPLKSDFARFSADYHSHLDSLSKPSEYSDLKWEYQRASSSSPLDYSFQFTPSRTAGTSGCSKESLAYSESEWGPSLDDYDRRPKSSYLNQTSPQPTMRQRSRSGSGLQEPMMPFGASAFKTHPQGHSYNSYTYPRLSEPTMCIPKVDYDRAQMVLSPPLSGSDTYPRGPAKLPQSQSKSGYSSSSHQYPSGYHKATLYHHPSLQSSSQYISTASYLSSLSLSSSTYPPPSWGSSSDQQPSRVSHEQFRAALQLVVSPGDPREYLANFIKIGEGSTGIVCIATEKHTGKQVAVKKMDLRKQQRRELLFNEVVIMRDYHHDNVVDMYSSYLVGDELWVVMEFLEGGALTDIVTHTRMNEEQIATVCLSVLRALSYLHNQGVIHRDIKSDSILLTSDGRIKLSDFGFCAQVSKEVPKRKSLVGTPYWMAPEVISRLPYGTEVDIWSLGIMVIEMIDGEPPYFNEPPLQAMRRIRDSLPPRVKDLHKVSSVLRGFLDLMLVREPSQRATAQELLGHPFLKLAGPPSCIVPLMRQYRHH
Sequence of Serine/threonine-protein kinase PAK 3 (Homo sapiens) (O75914 whole entry, looked up): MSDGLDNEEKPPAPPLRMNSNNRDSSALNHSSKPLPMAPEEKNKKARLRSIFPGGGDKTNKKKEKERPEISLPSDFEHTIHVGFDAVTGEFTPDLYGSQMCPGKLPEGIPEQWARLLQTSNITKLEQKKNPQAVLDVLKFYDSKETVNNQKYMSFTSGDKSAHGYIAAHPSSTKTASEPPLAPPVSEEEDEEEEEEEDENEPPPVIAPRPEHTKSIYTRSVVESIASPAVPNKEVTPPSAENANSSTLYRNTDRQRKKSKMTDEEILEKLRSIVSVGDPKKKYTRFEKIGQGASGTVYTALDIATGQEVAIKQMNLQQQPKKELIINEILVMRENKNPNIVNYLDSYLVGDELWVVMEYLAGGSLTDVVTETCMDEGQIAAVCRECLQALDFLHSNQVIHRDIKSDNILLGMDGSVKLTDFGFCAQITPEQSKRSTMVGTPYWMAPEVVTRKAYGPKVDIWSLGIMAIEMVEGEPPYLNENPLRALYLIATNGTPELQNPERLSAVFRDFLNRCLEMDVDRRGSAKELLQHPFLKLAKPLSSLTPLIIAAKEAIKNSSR
Sequence of Serine/threonine-protein kinase PAK 1 (Homo sapiens) (Q13153 whole entry): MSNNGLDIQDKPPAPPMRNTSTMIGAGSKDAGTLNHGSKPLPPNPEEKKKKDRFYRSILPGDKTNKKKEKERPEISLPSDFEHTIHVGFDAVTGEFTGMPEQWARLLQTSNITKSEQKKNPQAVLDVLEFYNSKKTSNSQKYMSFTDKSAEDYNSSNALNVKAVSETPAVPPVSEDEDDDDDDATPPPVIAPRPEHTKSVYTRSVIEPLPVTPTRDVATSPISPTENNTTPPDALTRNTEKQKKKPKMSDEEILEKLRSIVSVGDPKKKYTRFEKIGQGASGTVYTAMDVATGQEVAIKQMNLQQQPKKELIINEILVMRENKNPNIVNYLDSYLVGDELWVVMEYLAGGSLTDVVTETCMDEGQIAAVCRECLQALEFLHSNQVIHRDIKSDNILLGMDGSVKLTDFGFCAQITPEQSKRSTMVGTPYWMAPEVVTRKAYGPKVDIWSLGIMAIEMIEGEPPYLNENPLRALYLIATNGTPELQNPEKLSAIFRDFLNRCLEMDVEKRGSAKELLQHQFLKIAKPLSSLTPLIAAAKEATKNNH
Sequence of Serine/threonine-protein kinase PAK 6 (Homo sapiens) (Q9NQU5 whole entry, looked up): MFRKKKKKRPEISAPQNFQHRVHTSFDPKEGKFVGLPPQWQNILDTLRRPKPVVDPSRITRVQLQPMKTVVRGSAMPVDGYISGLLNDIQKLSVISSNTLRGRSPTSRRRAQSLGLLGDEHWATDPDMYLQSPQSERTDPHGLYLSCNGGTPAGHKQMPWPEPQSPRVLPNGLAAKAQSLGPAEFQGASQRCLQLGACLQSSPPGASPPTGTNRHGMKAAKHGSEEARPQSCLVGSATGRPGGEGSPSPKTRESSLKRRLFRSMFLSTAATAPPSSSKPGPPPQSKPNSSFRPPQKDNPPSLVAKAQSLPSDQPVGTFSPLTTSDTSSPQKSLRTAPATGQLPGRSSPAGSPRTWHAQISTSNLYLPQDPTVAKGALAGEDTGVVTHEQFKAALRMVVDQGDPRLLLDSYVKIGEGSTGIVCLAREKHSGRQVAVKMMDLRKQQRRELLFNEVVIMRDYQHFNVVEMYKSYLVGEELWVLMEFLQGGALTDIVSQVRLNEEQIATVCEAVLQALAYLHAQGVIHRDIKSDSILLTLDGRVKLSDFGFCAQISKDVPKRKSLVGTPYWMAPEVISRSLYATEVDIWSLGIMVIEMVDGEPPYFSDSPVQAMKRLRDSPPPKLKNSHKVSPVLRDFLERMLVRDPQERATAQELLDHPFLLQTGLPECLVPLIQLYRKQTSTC
Sequence of Serine/threonine-protein kinase PAK 2 (Homo sapiens) (Q13177 whole entry): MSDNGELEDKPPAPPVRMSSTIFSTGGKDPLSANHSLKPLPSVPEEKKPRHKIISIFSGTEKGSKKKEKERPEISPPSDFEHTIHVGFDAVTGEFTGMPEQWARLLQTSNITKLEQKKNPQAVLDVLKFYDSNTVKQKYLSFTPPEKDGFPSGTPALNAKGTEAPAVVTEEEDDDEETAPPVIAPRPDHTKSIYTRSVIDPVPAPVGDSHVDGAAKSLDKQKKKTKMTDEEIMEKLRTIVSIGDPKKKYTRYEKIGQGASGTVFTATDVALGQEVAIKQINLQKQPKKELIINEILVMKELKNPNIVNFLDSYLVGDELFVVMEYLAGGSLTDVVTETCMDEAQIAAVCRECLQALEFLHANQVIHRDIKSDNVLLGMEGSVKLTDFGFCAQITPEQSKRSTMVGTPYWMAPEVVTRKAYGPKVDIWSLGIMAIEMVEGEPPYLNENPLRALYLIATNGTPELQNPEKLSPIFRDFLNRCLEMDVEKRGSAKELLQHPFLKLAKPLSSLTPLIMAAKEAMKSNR
Sequence of Serine/threonine-protein kinase 26 (Homo sapiens) (Q9P289 2-416 limits assumed): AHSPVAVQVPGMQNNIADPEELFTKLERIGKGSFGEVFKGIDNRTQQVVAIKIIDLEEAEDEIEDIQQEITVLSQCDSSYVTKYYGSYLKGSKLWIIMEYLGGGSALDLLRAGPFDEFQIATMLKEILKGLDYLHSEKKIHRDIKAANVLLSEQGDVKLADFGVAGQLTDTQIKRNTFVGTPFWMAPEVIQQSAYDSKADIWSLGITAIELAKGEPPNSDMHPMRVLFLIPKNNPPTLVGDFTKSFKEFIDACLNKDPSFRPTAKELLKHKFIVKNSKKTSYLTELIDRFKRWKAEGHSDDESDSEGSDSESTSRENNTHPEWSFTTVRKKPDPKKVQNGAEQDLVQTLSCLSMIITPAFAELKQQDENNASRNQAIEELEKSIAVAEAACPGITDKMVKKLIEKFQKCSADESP

Take `CC(=O)Nc1cccc(C#Cc2cncnc2Nc2ccc(OCc3cccc(F)c3)c(Cl)c2)n1`: the inhibition in assay [1] was 2.51%; in assay [2] it was 1.24%; in [3] it was 0.67%; in assay [4] it was -0.89%; in [5], -0.09%; in [6] it was -0.61%. Further, the inhibition was -0.35% in [7]; 4.91% in assay [8]; 9.12% in assay [9]; 10.8% in assay [10]; 0.8% in [11]; -0.61% in [12]. Also, the inhibition in assay [13] was -0.48%; in [14] it was 0.09%; in assay [15], 1.6%; in [16], 1.08%; in [17], 3.88%; in [18], 0.29%. The inhibition in assay [19] was 3.02%; in assay [20] it was 0.4%.

Regarding `COC(=O)Nc1nc2cc(Oc3ccc(NC(=O)Nc4cccc(C(=O)O)c4)cc3)ccc2[nH]1`, the inhibition in [1] is 3.41%; in assay [2], 0.04%; in assay [3] it was 2.31%; in assay [4] it was -0.12%; in assay [5] it was -0.31%; in assay [6] it was 0%. Moreover, the inhibition was 0.98% in assay [7]; 7.82% in [8]; 3.29% in assay [9]; 3.13% in [10]; 4.26% in [11]; -4.91% in [12]. Also, the inhibition stood at 3.52% in assay [13]; 0.4% in assay [14]; 9.38% in [15]; 3.52% in assay [16]; 19.9% in [17]; 1.92% in [18]. For the same compound, the inhibition in assay [19] came to 14.4%; in [20], 2.13%.

Consider `Nc1ncnc2occ(-c3ccc(NC(=O)Nc4cccc(C(F)(F)F)c4)cc3)c12`, for which the inhibition in assay [1] is -4.13%; in assay [2], 6.38%; in assay [3], 5.2%; in assay [4], 1.77%; in [5] it was 1.5%; in assay [6], 6.37%. Also, the inhibition in assay [7] was 5.54%; in assay [8], 2.15%; in assay [9], 3.35%; in [10] it was -0.62%; in [11], -2.37%; in assay [12], 5.41%. Besides, the inhibition in assay [13] came to 38.8%; in assay [14] it was 25.3%; in [15], 76.8%; in assay [16], 54.5%; in assay [17], 85.1%; in assay [18], 54.2%. Moreover, the results for the inhibition in [19] and in assay [20] were 81.6% and 48.3%, respectively.

Regarding `CCn1c(-c2nonc2N)nc2c(C#CC(C)(C)O)nc(CN3CCCC3)cc21`, the inhibition is 7.65% in assay [1]; 0.14% in [2]; 2.33% in assay [3]; -2.93% in assay [4]; -0.92% in [5]; -0.82% in assay [6]. Besides, the inhibition in [7] was 0.31%; in assay [8], -4.5%; in assay [9], -1.51%; in assay [10], 10.8%; in assay [11] it was -0.08%; in assay [12], 0.01%. Further, the inhibition in assay [13] was 0.44%; in [14] it was 0.09%; in [15] it was 0.68%; in [16] it was -0.36%; in [17], 2.83%; in assay [18] it was 0.06%. The figures for the inhibition in assay [19] and in assay [20] were 3.09% and -0.43%, respectively.

Turning to `O=C1NC(=O)C(c2ccc(Cl)cc2)=C1Nc1ccc(Cl)c(C(=O)O)c1`, the inhibition in [1] is -0.4%; in assay [2] it was -2.53%; in assay [3] it was 2.15%; in assay [4], -1.89%; in [5], -1.88%; in [6], -3.46%. The inhibition in assay [7] is -2.5%; in assay [8] it was 0.14%; in assay [9], 0.32%; in assay [10], 13.1%; in assay [11], -0.68%; in assay [12], 2.02%. In addition, the inhibition in [13] is -2.33%; in [14], -0.65%; in assay [15], 1.82%; in assay [16], 1.3%; in assay [17] it was 4.53%; in [18], 1.18%. Also, the inhibition in [19] was 1.68%; in assay [20] it was 0.69%.

On to `N#Cc1c(NC(=O)c2cccc3ccccc23)sc2c1CCCC2`, for which the inhibition stood at 1.23% in [1]; 5.02% in assay [2]; 3.74% in [3]; 0.12% in assay [4]; 1.16% in assay [5]; 2.52% in assay [6]. In addition, the inhibition in assay [7] was 3.41%; in assay [8], -2.18%; in assay [9], -9.6%; in [10], 7.76%; in assay [11], 1.52%; in [12] it was 4.44%. In addition, the inhibition came out at 5.5% in [13]; 4.91% in [14]; 2.88% in assay [15]; 3.89% in assay [16]; 3.56% in [17]; 5.46% in assay [18]. In addition, the inhibition in assay [19] amounted to 3.18%; in [20], 2.03%.

Take `COC(=O)Nc1nc2cc(Oc3cccc(NC(=O)Nc4cc(C(F)(F)F)ccc4F)c3)ccc2[nH]1`: the inhibition in [1] is 1.92%; in assay [2], 3.97%; in assay [3] it was -1.03%; in [4], -1.19%; in [5] it was 0.23%; in assay [6] it was -1.11%. Further, the inhibition in assay [7] is -1.11%; in [8], 0.91%; in [9] it was -5.17%; in [10], 6.44%; in assay [11] it was -6.76%; in [12] it was 0.37%. Besides, the inhibition came out at 7.39% in assay [13]; 9.03% in assay [14]; 41.7% in assay [15]; 34.8% in assay [16]; 69.3% in assay [17]; 32.1% in assay [18]. Besides, the inhibition in assay [19] is 68.6%; in [20], 2.28%.

On to `Nc1nc(-c2ccc3c(c2)C(=Cc2cc(Br)c(O)c(Br)c2)C(=O)N3)cs1`, for which the inhibition in assay [1] is 15.5%; in [2], 2.87%; in assay [3], -1.51%; in assay [4], -2.22%; in assay [5] it was -1.94%; in assay [6], -4.94%. The inhibition was -1.99% in assay [7]; -3.15% in [9]; -5.26% in assay [10]; -0.02% in assay [12]; 6.46% in assay [13]; 0.77% in [14]. Besides, the inhibition in assay [15] is 4.36%; in assay [16], -0.05%; in assay [17], 4.99%; in assay [18], 2.23%; in assay [19], 6.93%; in [20] it was -0.15%.

As for `COc1cc2ncn(-c3cc(OCc4ccccc4C(F)(F)F)c(C(N)=O)s3)c2cc1OC`, the inhibition in [2] was 3.79%; in assay [3], 7.26%; in [4], 1.94%; in [5], 1.77%; in assay [6], 5.55%; in [7], 5.02%. The inhibition was 1.8% in assay [8]; 2.59% in [9]; -0.96% in assay [10]; -0.46% in [11]; 0.92% in assay [12]; 13.5% in [13]. Also, the inhibition in assay [14] worked out at 5.99%; in assay [15], 23%; in [16] it was 3.68%; in assay [17] it was 19.2%; in [18] it was 5.63%; in assay [19] it was 21.9%. Also, in assay [20], the inhibition was 3.84%.

With `Cc1nnc(-c2ccc(C)c(-c3ccc(C(=O)Nc4cccc(C#N)c4)cc3)c2)o1`, the inhibition in assay [1] was -0.56%; in assay [2], 5.8%; in assay [3], 1.41%; in assay [4], 0.71%; in assay [5] it was 0.48%; in [6], 2.48%. Besides, the inhibition in [7] was 2.15%; in [8], 0.22%; in [9] it was -1.12%; in assay [10] it was -9.89%; in [11], -7.37%; in [12], 2%. In addition, the inhibition in [13] was 4.21%; in [14] it was -0.02%; in assay [15], 3.51%; in assay [16], -0.06%; in [17] it was 2.91%; in assay [18], 3.04%. In addition, the inhibition was found to be 4.21% in assay [19] and 1.53% in assay [20].

`CCCN1CCC=C(c2ccc(Nc3nc(Nc4ccccc4C(N)=O)c4cc[nH]c4n3)c(C)c2)C1`: the inhibition in [1] is -1.15%; in assay [2] it was 8.77%; in assay [3], 12.7%; in [4], 2.2%; in assay [5], 3.03%; in [6] it was 5%. Besides, the inhibition is 6.44% in [7]; 6.43% in assay [8]; 14.2% in assay [9]; -5.41% in [11]; -0.02% in assay [12]; 5.11% in [13]. Further, the inhibition in assay [14] was 2.87%; in assay [15], 7.11%; in assay [16], 1.17%; in assay [17], 5.02%; in assay [18] it was 3.91%; in assay [19] it was 8.95%. Moreover, the inhibition in assay [20] worked out at 1.37%.

For the compound `CS(=O)(=O)CCN(CC#N)Cc1ccc(-c2ccc3ncnc(Nc4ccc(OCc5cccc(F)c5)c(Cl)c4)c3c2)o1`, the inhibition in [1] was found to be 0.46%; in assay [2], 1.88%; in [3] it was 4.88%; in [4], 0.62%; in [5], 0.16%; in assay [6] it was 2.04%. In addition, the inhibition in assay [7] is 4.29%; in assay [8], 0.28%; in assay [9], -0.85%; in [10] it was -6.8%; in assay [11], -7.94%; in assay [12], 0.94%. Besides, the inhibition stood at 1% in [13]; 1.77% in [14]; 1.89% in assay [15]; 0.73% in [16]; 0.36% in assay [17]; 0.95% in assay [18]. Also, the results for the inhibition in [19] and in assay [20] were 0.42% and -0.08%, respectively.

On to `CCN1CCC(CC(=O)Nc2n[nH]c3nc(-c4cccs4)c(Br)cc23)CC1`, for which the inhibition in assay [1] was 12%; in [2], -4.19%; in [3], -3.71%; in [4] it was -2.22%; in [5], -2.2%; in assay [6] it was -1.67%. Also, the inhibition in [7] was -3.03%; in [8], 0.15%; in assay [9], 16.4%; in assay [11], -1.76%; in assay [12], -1.62%; in assay [13], 2.21%. Further, the inhibition in [14] is -0.27%; in [15], 8.03%; in assay [16] it was -0.05%; in [17], 4.95%; in assay [18], 0.92%; in assay [19], 11.6%. Also, the inhibition in [20] was 3.23%.
